# The supplement of paper PMC7411054
# Counter-ions that a name gives are not always drawn.
# Tests used:
# Conditions in all cases: treatment time: 24 h
# [1] = test system: A549-ACTB-RAB5A; assay: lowest phenotypically active concentration; higher = less potent
# Summary of the method: (§1)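 Fifteen reporter lines derived from A549, HepG2 and WPMY1 cells by gene editing, carrying BFP for segmentation plus GFP and RFP/FusionRed markers, were exposed to 0.3, 1, 3 or 9 µM for 24 h in four wells each and imaged live. Live-cell features from each well were normalised to solvent control wells. A well set counted as deviating when ≥3 of 4 wells lay beyond the 95th percentile of control Euclidean distances, and as reproducible when the median replicate Pearson correlation exceeded the 95th percentile of non-replicates. Phenotypic activity was assigned only when both criteria were met.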
# [2] = test system: A549-GM130-SQSTM1; assay: as above
# Summary of the method: as §1
# [3] = test system: A549-TUBA1B-RELA; assay: as above
# Summary of the method: as §1
# [4] = test system: HepG2-ACTB-RAB5A; assay: as above
# Summary of the method: as §1
# [5] = test system: WPMY1-GM130-SQSTM1; assay: as above
# Summary of the method: as §1
# [6] = test system: A549-ACTB-RAB5A; assay: phenotypically active (imaging signature differs from DMSO and reproducible) at any of 0.3-9 uM (binary (1 = active, 0 = inactive)); higher = active
# Summary of the method: as §1
# [7] = test system: A549-CANX-COX4; assay: as above
# Summary of the method: as §1
# [8] = test system: A549-GM130-SQSTM1; assay: as above
# Summary of the method: as §1
# [9] = test system: A549-TP53BP1-CLTA; assay: as above
# Summary of the method: as §1
# [10] = test system: A549-TUBA1B-RELA; assay: as above
# Summary of the method: as §1
# [11] = test system: HepG2-ACTB-RAB5A; assay: as above
# Summary of the method: as §1
# [12] = test system: HepG2-CANX-COX4; assay: as above
# Summary of the method: as §1
# [13] = test system: HepG2-GM130-SQSTM1; assay: as above
# Summary of the method: as §1
# [14] = test system: HepG2-TP53BP1-CLTA; assay: as above
# Summary of the method: as §1
# [15] = test system: HepG2-TUBA1B-RELA; assay: as above
# Summary of the method: as §1
# [16] = test system: WPMY1-ACTB-RAB5A; assay: as above
# Summary of the method: as §1
# [17] = test system: WPMY1-CANX-COX4; assay: as above
# Summary of the method: as §1
# [18] = test system: WPMY1-GM130-SQSTM1; assay: as above
# Summary of the method: as §1
# [19] = test system: WPMY1-TP53BP1-CLTA; assay: as above
# Summary of the method: as §1
# [20] = test system: WPMY1-TUBA1B-RELA; assay: as above
# Summary of the method: as §1
Structure (SMILES),lowest phenotypically active concentration [1] [µM],lowest phenotypically active concentration [2] [µM],lowest phenotypically active concentration [3] [µM],lowest phenotypically active concentration [4] [µM],lowest phenotypically active concentration [5] [µM],phenotypically active [6],phenotypically active [7],phenotypically active [8],phenotypically active [9],phenotypically active [10],phenotypically active [11],phenotypically active [12],phenotypically active [13],phenotypically active [14],phenotypically active [15],phenotypically active [16],phenotypically active [17],phenotypically active [18],phenotypically active [19],phenotypically active [20]
CCCS(=O)(=O)Nc1ccc(F)c(C(=O)c2c[nH]c3ncc(Cl)cc23)c1F,3,9,9,3,9,1 (active),0 (inactive),1 (active),1 (active),1 (active),1 (active),1 (active),1 (active),1 (active),1 (active),0 (inactive),0 (inactive),1 (active),0 (inactive),0 (inactive)
CCOP(=O)(OCC)C(=Cc1cc(C(C)(C)C)c(O)c(C(C)(C)C)c1)P(=O)(OCC)OCC,9,9,–,–,–,1 (active),0 (inactive),1 (active),0 (inactive),0 (inactive),0 (inactive),0 (inactive),0 (inactive),0 (inactive),0 (inactive),0 (inactive),0 (inactive),0 (inactive),0 (inactive),0 (inactive)
CC(C)COCC(CN(Cc1ccccc1)c1ccccc1)N1CCCC1 (configuration not stated) [bepridil],9,9,9,9,9,1 (active),0 (inactive),1 (active),1 (active),1 (active),1 (active),1 (active),1 (active),1 (active),1 (active),0 (inactive),1 (active),1 (active),1 (active),0 (inactive)
COc1cc2ncnc(Nc3ccc(Cl)cc3F)c2cc1OC,9,3,3,–,–,1 (active),0 (inactive),1 (active),1 (active),1 (active),0 (inactive),0 (inactive),0 (inactive),0 (inactive),0 (inactive),0 (inactive),0 (inactive),0 (inactive),0 (inactive),0 (inactive)
CCCNCC(O)COc1ccccc1C(=O)CCc1ccccc1 (configuration not stated) [propafenone],9,9,9,9,3,1 (active),0 (inactive),1 (active),1 (active),1 (active),1 (active),0 (inactive),0 (inactive),0 (inactive),1 (active),1 (active),1 (active),1 (active),1 (active),0 (inactive)
CC/C(=C(\CC)c1ccc(O)c(CN(CC)CC)c1)c1ccc(O)c(CN(CC)CC)c1,≤ 0.3,≤ 0.3,≤ 0.3,1,1,1 (active),0 (inactive),1 (active),1 (active),1 (active),1 (active),0 (inactive),1 (active),1 (active),1 (active),1 (active),1 (active),1 (active),1 (active),1 (active)
CC#CC(=O)N1CCC[C@H]1c1nc(-c2ccc(C(=O)Nc3ccccn3)cc2)c2c(N)nccn12 [acalabrutinib],9,9,–,–,–,1 (active),0 (inactive),1 (active),0 (inactive),0 (inactive),0 (inactive),0 (inactive),0 (inactive),0 (inactive),0 (inactive),0 (inactive),0 (inactive),0 (inactive),0 (inactive),0 (inactive)
O=C(O)Cc1cccc(OCCCN(Cc2cccc(C(F)(F)F)c2Cl)CC(c2ccccc2)c2ccccc2)c1 [GW 3965 hydrochloride],9,–,–,–,–,1 (active),1 (active),0 (inactive),0 (inactive),0 (inactive),0 (inactive),1 (active),0 (inactive),0 (inactive),1 (active),0 (inactive),0 (inactive),0 (inactive),0 (inactive),0 (inactive)
Cn1cc(CCn2cnc(-c3cnn(C)c3)c2-c2ccc(C#N)cc2)cn1,9,9,–,–,–,1 (active),0 (inactive),1 (active),0 (inactive),0 (inactive),0 (inactive),0 (inactive),0 (inactive),0 (inactive),0 (inactive),0 (inactive),0 (inactive),0 (inactive),0 (inactive),0 (inactive)
COc1ccc(CNC(=O)Nc2ncc([N+](=O)[O-])s2)cc1,9,9,9,–,9,1 (active),0 (inactive),1 (active),1 (active),1 (active),0 (inactive),0 (inactive),0 (inactive),0 (inactive),0 (inactive),0 (inactive),1 (active),1 (active),1 (active),0 (inactive)
CCCCOc1cc(C(=O)NCCN(CC)CC)c2ccccc2n1 [cinchocaine],3,9,9,–,–,1 (active),0 (inactive),1 (active),1 (active),1 (active),0 (inactive),0 (inactive),0 (inactive),1 (active),0 (inactive),1 (active),0 (inactive),0 (inactive),0 (inactive),0 (inactive)
